# Some of the results follow. Values without a mark were called inactive. Activity calls are given as the source filed them.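 Rule for the calls: active = average inhibition reaching 50% or more with the compound at 20 µM; inactive = the rest.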
# Tested on: diaphorase (Clostridium kluyveri)
# Test: diaphorase inhibitors and chemical oxidizers, confirmation, counter-screen for P. falciparum G6PD inhibitor project, biochemical, fluorescence intensity, 10 µM NADPH (AID 504862);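 note: resorufin red fluorescence formed as diaphorase reduces resazurin using NADPH; 0% = DMSO with enzyme and 100% = DMSO without enzyme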
# Details: diaphorase-coupled resazurin reduction, NADPH 10 uM, at 20 µM, hits give high values
row,Structure (SMILES),inhibition
1,Cc1ccc(NC(=O)Cn2sc3ccccc3c2=O)cc1,0.47%
2,O=C(Nc1nc(-c2ccncc2)cs1)C1COc2ccccc2O1 (stereo unspecified),-37.4%
3,COc1cccc(C(=O)Nc2nnc(S(=O)(=O)N3CCOCC3)s2)c1,69.5% (active)
4,CCOc1ccccc1/C=N/NC(=O)CNC(=O)COc1ccccc1,96.9% (active)
5,O=C(NC1=CC(=O)c2ccccc2C1=O)c1ccccc1,48.7%
6,O=c1[nH]c2ccccc2n2c(-c3ccccc3)nnc12,37.2%
7,COc1ccc(CCn2c(NN=C3CCCC3)nc3c2c(=O)[nH]c(=O)n3C)cc1,7.63%
8,O=C(Nc1nnc(S(=O)(=O)N2CCCCCC2)s1)c1cccc(Br)c1,52.1% (active)
9,CCN(CC)c1ccc2oc(=O)c(C)nc2c1,87.7% (active)
10,COc1ccc(CC(=O)NCC(=O)N/N=C/c2cc(Br)ccc2OC)cc1,87.8% (active)
11,O=C(CN1CCN(c2ccc(O)cc2)CC1)Nc1cc(S(=O)(=O)N2CCOCC2)ccc1Cl,-6.79%
12,O=C(Nc1nnc(S(=O)(=O)N2CCOCC2)s1)c1cccc(Br)c1,56.5% (active)
13,COc1ccc(OCc2nnc3n2N=C(c2ccccc2)C(CC(=O)O)S3)cc1 (stereo unspecified),-3.99%
14,Cc1ccc(/C=C/C(=O)Nc2ccc([N+](=O)[O-])c(NC(=O)/C=C/c3ccc(C)o3)c2)o1,-11.9%
15,CC(C)(C)NC(=O)COc1ccc(CNc2ccc3[nH]c(=O)[nH]c3c2)cc1,27.4%
16,CCOC(=O)C1=C(c2ccc(OC)cc2)C(=O)c2ccccc2C1=O,84.4% (active)

row,Structure (SMILES),inhibition
1,COc1cccc(C(=O)Nc2nnc(S(=O)(=O)N(C)c3ccccc3)s2)c1,89.1% (active)
2,O=C1C=CC(=O)N1c1ccc(N2CCCCC2)cc1,-20%
3,Cn1c(-c2sccc2OCc2cccc(C(F)(F)F)c2)n[nH]c1=S,4.08%
4,O=C1/C(=C\c2ccc([N+](=O)[O-])cc2)CS(=O)(=O)C/C1=C/c1ccc([N+](=O)[O-])cc1,-19.8%
5,COc1cccc(C(=O)Nc2nnc(S(=O)(=O)N3CCCCC3)s2)c1,72.7% (active)
6,CCN1CCCC1CNC(=O)c1ccc2c(c1)NC(=O)/C(=C\c1ccccc1F)S2 (stereo unspecified),-2.12%
7,O=[N+]([O-])c1c(NCCO)cc(Sc2nc3ccccc3s2)c2nonc12,-9.49%
8,OCCN1CCN(C(=S)c2ccc(-c3ccccc3)cc2)CC1,-9.62%
9,CCSc1nnc(NC(=O)c2ccc(C)cc2)s1,61.9% (active)
10,Cc1ccnc(-n2sc3ccccc3c2=O)n1,-36%
11,COc1c(O)ccc2c1CN1CCc3cc4c(cc3C1C2)OCO4 (stereo unspecified),12.4%
12,COc1ccc2c(c1)c(=Cc1ccc(N(C)C)cc1)c1cc(-c3ccccc3)[n+](C)n12,17.5%
13,Cc1cccc(C(=O)Nc2nnc(S(=O)(=O)N3CCCCCC3)s2)c1,46.7%
14,c1ccc(-c2cn3c(n2)CCc2ccc4cccnc4c2-3)cc1,10.4%
15,C=CCc1ccccc1OCC(=O)N/N=C/c1ccccc1OCC,43.3%

# Reference: PubChem BioAssay AID504862 (Sanford-Burnham Center for Chemical Genomics, 2011)
